IL1B secr inh: inhibitors of inflammasome signaling (IL-1 beta secretion); THP-1 LPS/ATP IL-1B secretion, AlphaLISA, 16 h; active compounds read low; actives 4.7% (n = 360,000); activity change, % at 57.5 µM; in the data active means activity change below about -50%; inconclusive means mostly about -30% to -49%
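Secreted IL-1B measured by AlphaLISA bead assay after 16 h compound exposure of THP-1 cells; compounds (final up to 57.5 uM) added 1 h before LPS (250 ng/mL) and ATP (1.25 mM) stimulation; lower signal means less secretion.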
ATXN2 expr inh: inhibitors of ATXN2 expression. AID 1745845. Potency, µM (highest dose often 57 µM), hits mostly inhibitors. actives 0.72% (n = 360,000). HEK-293 ATXN2-luciferase reporter, luminescence, 24 h; further: nearly all actives have a fitted effect of over 55% in size
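ATXN2-luciferase reporter cells (luciferase flanked by upstream and downstream ATXN2 gene portions) were treated 24 h at 37 °C with compounds at up to 57 uM. SteadyGlo luminescence gave expression; GF-AFC fluorescence gave viability.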
S2 tox: viability counter-screen for ATXN expression inhibitors; S2 cells (HEK-293 line with an ATXN2-luciferase reporter) viability, CellTiter-Fluor protease fluorescence, 24 h; Potency, µM (highest dose often 56.7 µM), hits mostly cytotoxic; actives 0.49% (n = 400,000); further: nearly all actives have a fitted effect of over 40% in size
USP1 inh: blocks the human USP1/UAF1 deubiquitinase complex; recombinant USP1/UAF1, Ub-Rhodamine cleavage fluorescence; Potency, µM (top dose mostly 57.1 µM), most hits filed as inhibitors; actives 0.23% (n = 390,000); AID 743255; further: nearly all actives have a fitted effect of over 60% in size
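High-throughput fluorogenic screen: 1nM USP1/UAF1 complex, Ub-Rho substrate 150nM final, 50mM HEPES pH 7.8 with 0.5mM EDTA, 0.1 mg/ml BSA, 1mM TCEP and 0.01% Tween-20.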
USP2a inh: blocks human ubiquitin-specific protease USP2a | USP2 core, Ub-CHOP2 coupled fluorogenic reporter, 485/531 | Potency, µM (top dose mostly 38.3 µM), usual class: inhibitors | actives 0.01% (n = 330,000) | AID 463254
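Deubiquitinase activity read as fluorescence (485/531 nm) after Ub-CHOP2 cleavage activates the enterokinase reporter on its substrate; USP2 core 10nM, Ub-CHOP2 and substrate 25nM each, 30min compound preincubation then 60min RT; data normalized to NEM, curves fitted.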
Each line names hits and unclear results; the compound was inactive in the other large screens. Rows were chosen to be rich in hits. Some 4.8% of all compounds tested hit in one or more screens of this group. Unless noted, the call rests on the fitted dose curve; in most records, active means well fitted curve in the direction sought with a large enough effect; inconclusive means small, poorly fitted or top-dose-only effect, or another doubt; inactive means no such curve, though single readings can be large; an effect the other way counts as inactive or inconclusive.

CC(=O)c1ccc(N2CCN(C(=S)Nc3ccc(Oc4ccccc4)cc3)CC2)cc1	IL1B secr inh -66, ATXN2 expr inh inconclusive
Cc1ccc(C2=NC3(CCCC3)N=C2SCC(=O)Nc2ccc3c(c2)OCCO3)cc1	IL1B secr inh -94.3, S2 tox inconclusive
COC(=O)c1ccc(OCC2c3cc(OC)c(OC)cc3CCN2C(=O)c2ccc(OC)cc2)cc1 (centres undefined)	none (no result: IL1B secr inh, USP2a inh)
Cc1cc(NS(=O)(=O)c2ccc(NC(=O)COc3ccc(Br)cc3)cc2)nc(C)n1	none
Cc1ccc(CNC(=O)C2(C)CCN2C(=O)Cc2ccc(-c3ccccc3)cc2)cc1 (centres undefined)	ATXN2 expr inh inconclusive, S2 tox inconclusive (no result: USP1 inh, USP2a inh)
COc1ccc(-n2cc(-c3ccccc3)c3c(N4CCOCC4)ncnc32)cc1	IL1B secr inh -146.3 (no result: ATXN2 expr inh)
Cc1noc(C)c1CSCC(=O)N(C)CC(=O)Nc1ccc(F)c(F)c1F	none
Cc1c(C)c2cc3c(C)coc3cc2oc1=O	IL1B secr inh -51.1
O=C(CSc1ncn[nH]1)Nc1ccc(Cl)c(Cl)c1	IL1B secr inh -52
O=C(Nc1nc2c(F)cccc2s1)c1ccc([N+](=O)[O-])o1	none
O=C(CSc1nc(-c2cccs2)cc(C(F)(F)F)n1)Nc1cc(OCC(F)(F)F)cc([N+](=O)[O-])c1	ATXN2 expr inh inconclusive, S2 tox 15.8µM
COc1ccc(C(=O)c2c(N)c(C(=O)Nc3ccccc3Cl)c3ccccn23)cc1	none (no result: IL1B secr inh, USP2a inh)
OCCCNc1ncnc2scc(-c3ccc(Cl)cc3)c12	none
Cc1ccc(C)c(S(=O)(=O)N2CCN(C(=O)Cc3ccccc3)CC2)c1	none
COc1ccc(-c2csc(NC(=O)CSCc3c(C)noc3C)n2)c(OC)c1	IL1B secr inh -53
CC1CCCC(C)N1S(=O)(=O)c1ccc(NC(=O)CNC2CCCC2)cc1 (centres undefined)	USP1 inh inconclusive
CCCCn1nnnc1C(c1cc2ccccc2o1)N(CCN(C)C)Cc1ccccc1 (centres undefined)	IL1B secr inh inconclusive, ATXN2 expr inh 32µM (no result: S2 tox, USP1 inh, USP2a inh)
O=C(CCC1CCCCC1)Nc1ccc(C(=O)c2ccncc2)cc1	IL1B secr inh -92
c1ccc(-c2nnc(CN3CCN(c4ccccc4)CC3)o2)cc1	S2 tox inconclusive
O=C(Cc1cccc2ccccc12)Nc1ccc(OC(F)F)c(Cl)c1	USP1 inh inconclusive
CCOc1cc(CNCC(C)C)cc(Cl)c1OCc1ccccc1	IL1B secr inh -52, S2 tox inconclusive (no result: ATXN2 expr inh)
O=C(NCC1(N2CCCCC2)CCCC1)c1cnn(-c2nccc(-c3cccs3)n2)c1C1CC1	none (no result: IL1B secr inh, ATXN2 expr inh, USP1 inh, USP2a inh)
CCOc1ccc(CNS(=O)(=O)c2ccc3c(c2)CCCN3C(C)=O)cc1OC	none (no result: IL1B secr inh, USP2a inh)
O=C(CN(Cc1ccc(Br)cc1)S(=O)(=O)c1ccccc1)NCc1cccnc1	none
Cc1sc2nc(CN3CCC(C)CC3)nc(Cl)c2c1C	none (no result: IL1B secr inh, ATXN2 expr inh, S2 tox, USP1 inh)
NNc1ncnc2scc(-c3ccc(Cl)cc3)c12	ATXN2 expr inh 15.8µM
CN1CCN(c2ccc(S(=O)(=O)N3CCCCC3)cc2NC(=O)/C=C/c2ccc(OC(F)F)cc2)CC1	IL1B secr inh -80, USP1 inh inconclusive
Cc1ccccc1NC(=O)c1sc2nc(N3CCOCC3)c3c(c2c1N)CC(C)(C)OC3	none (no result: IL1B secr inh, USP2a inh)
Cn1nnnc1Sc1ncnc2scc(-c3ccc([N+](=O)[O-])cc3)c12	ATXN2 expr inh 7.1µM, S2 tox 16µM (no result: IL1B secr inh, USP1 inh)
O=C(COc1ccc(Cl)cc1)NCCNc1ccc([N+](=O)[O-])cc1	IL1B secr inh inconclusive (no result: ATXN2 expr inh)
N[C@@H](Cc1ccc(O)c(O)c1)C(=O)O	IL1B secr inh -107.2, S2 tox inconclusive (no result: USP2a inh)

Screens from PubChem BioAssay.
